In PubChem BioAssay (NCATS):
Inconclusive results are not listed. Active and inactive are the calls of the source. Unless noted, the call rests on the fitted dose curve.

Tests used:
[1] = Cell Viability - BJ (AID 421); conditions: BJ fibroblast viability, qHTS;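 further: potency means the concentration at half of the fitted maximal effect; cells exposed to compound for 40 hours at 37 °C before readout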
Method in brief: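 Cytotoxicity in human BJ foreskin fibroblasts is scored as loss of cellular ATP after a 40-hour exposure, measured by luciferase luminescence. Controls are DMSO and 100 uM tamoxifen.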

[2] = Cell Viability - Jurkat (AID 426;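 active means dose-dependent loss of cell ATP signal giving a full or clear fitted curve, ranked by lower potency value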;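 further: potency means the concentration at half of the fitted maximal effect; cells exposed to compound for 40 hours at 37 °C before ATP read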); conditions: qHTS
Method in brief: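 Seed 5000 Jurkat E6-1 cells/well; add compound; incubate 40 hr at 37 °C; add CellTiter-Glo; wait 20 min at room temperature; read luminescence. Fit concentration-response with Hill equation for AC50.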

[3] = Cell Viability - Hek293 (AID 427;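 active means compounds whose dose-response curve shows a full or clear partial loss of cell viability, called from curve shape rather than a numeric limit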;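 further: potency means the concentration at half of the fitted maximal effect; cells exposed to compound for 40 hours at 37 °C before reading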); conditions: qHTS
Method in brief: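 qHTS, human embryonic kidney (adenovirus-transformed) cells; 40 hr cpd, 37 °C; CellTiter-Glo ATP luminescence. Norm: DMSO = 0, 100 uM tamoxifen = 100% inhibition. Hill-fit AC50.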

[4] = Cell Viability - HepG2 (AID 433); conditions: qHTS;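 further: potency means the concentration at half of the fitted maximal effect; cells exposed to compound for 40 hours; potency for ATP loss meaning cytotoxicity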
Method in brief: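 In this qHTS format, a 40 h, 37 °C compound incubation of HepG2 cells in complete medium precedes a 20 min CellTiter-Glo step at room temperature. Tamoxifen and doxorubicin serve as positive controls; Hill-equation fits yield AC50.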

[5] = Cell Viability - MRC5 (AID 434); conditions: MRC5 lung fibroblast viability, qHTS;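 further: potency means the concentration at half of the fitted maximal effect; cells exposed to compound for 40 hours at 37 °C; potency reflects cytotoxicity seen as loss of intracellular ATP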
Method in brief: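 MRC5 normal human lung fibroblasts (1500/well) were treated with compounds for 40 hr at 37 °C in complete medium, and viable cells were measured as intracellular ATP by CellTiter-Glo luminescence. AC50 came from Hill fits, normalized to DMSO and 100 uM tamoxifen.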

[6] = Cell Viability - SK-N-SH (AID 435); conditions: SK-N-SH neuroblastoma cell viability qHTS;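 further: potency means the concentration at half of the fitted maximal effect; compound exposure lasted 40 h at 37 °C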
Method in brief: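 Human neuroblastoma line, 40 h exposure at 37 °C, ATP quantified via luciferase luminescence; DMSO and 100 uM tamoxifen define 0 and 100% inhibition for AC50 fitting.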

[7] = molecular target: Mitogen-activated protein kinase 10 (Mus musculus) (UniProt Q61831); assay: JNK3 AlphaScreen Assay (AID 530; active means well fitted curve in either direction with a large enough effect, not every such curve was filed as active;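 further: kinase came from lysate of stimulated human HepG2 cells; signal reports phosphorylation of biotinylated GST-cJun 1-79 at Ser73 with 10 µM ATP; on the % scale 0 is the no-effect control and ±100 the full control effect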); conditions: JNK3 lysate, c-Jun phosphorylation; series mostly up to 57.1 µM
Method in brief: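 JNK3 came from HepG2 lysates pre-activated with IL-1beta and TNF-alpha and phosphorylated biotinylated GST-cJun (1-79) at 10 uM ATP, pH 7.6, room temperature. Compounds were titrated. AlphaScreen signal used anti-phospho-cJun (Ser73) antibody.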

[8] = Cell Viability - HUV-EC-C (AID 542; active means well fitted curve in the direction sought with a large enough effect; an effect the other way counts as inactive or inconclusive;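 further: cells exposed to compound for 40 hours; on the % scale 0 is the no-effect control and ±100 the full control effect; nearly all actives have a fitted effect of over 35% in size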); conditions: HUV-EC-C endothelial cell viability, qHTS; series mostly up to 92.2 µM
Method in brief: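 Decrease in cellular ATP, quantified by luciferase luminescence, reflects toxicity in normal human vascular endothelial HUV-EC-C cells given compound for 40 hr in complete culture medium. Values are AC50s from concentration-response curves.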

[9] = Cell Viability - NIH 3T3 (AID 541; active means well fitted curve in the direction sought with a large enough effect; an effect the other way counts as inactive or inconclusive;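 further: cells exposed to compound for 40 hours; plate controls were DMSO alone for no effect and tamoxifen positive control for full effect; nearly all actives have a fitted effect of over 25% in size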); conditions: NIH 3T3 cell viability, qHTS; activity change, negative = cytotoxicity: at 92.2 µM (top of the series)
Method in brief: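 AC50 values reflect concentration-dependent loss of intracellular ATP in NIH 3T3 cells after 40 hr treatment in complete culture medium, quantified by luciferase-based luminescence.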

[10] = Cell Viability - N2a (AID 540; active means well fitted curve in the direction sought with a large enough effect; an effect the other way counts as inactive or inconclusive;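 further: plate controls were DMSO alone for no effect and tamoxifen control for full effect; nearly all actives have a fitted effect of over 45% in size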); conditions: N2a mouse neuroblastoma cell viability; activity change, negative = cytotoxicity: at 92.2 µM (top of the series)
Method in brief: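 First, 1500 N2a cells per well incubate 5 hr at 37 °C; next, compounds are added and incubated 40 hr at 37 °C; finally CellTiter-Glo is added and luminescence read after 20 min, with AC50 derived by Hill modeling.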

O=[N+]([O-])c1cccc(Cl)c1
inactive: Potency [1] > 92 µM | Potency [2] > 92 µM | Potency [3] > 92 µM | Potency [4] > 92 µM | Potency [5] > 92 µM | Potency [6] > 92 µM | outcome [7] | Potency [8]

FB(F)F
inactive: Potency [1] > 92 µM | Potency [2] > 92 µM | Potency [3] > 92 µM | Potency [4] > 92 µM | Potency [5] > 92 µM | Potency [6] > 92 µM | outcome [7] | Potency [9] | Potency [8]

CC(=O)Nc1ccccc1C
inactive: Potency [1] > 92 µM | Potency [2] > 92 µM | Potency [3] > 92 µM | Potency [4] > 92 µM | Potency [5] > 92 µM | outcome [7] | activity change, negative = cytotoxicity [10] 2.99%

Nc1ccccc1[N+](=O)[O-]
inactive: Potency [1] > 92 µM | Potency [2] > 92 µM | Potency [3] > 92 µM | Potency [4] > 92 µM | Potency [5] > 92 µM | Potency [6] > 92 µM | outcome [7] | Potency [9] | Potency [8]

CCNc1ccccc1
inactive: Potency [1] > 92 µM | Potency [2] > 92 µM | Potency [3] > 92 µM | Potency [4] > 92 µM | Potency [5] > 92 µM | Potency [6] > 92 µM | outcome [7] | Potency [9] | Potency [8]

C1CCC2OC2C1 (centres undefined)
inactive: Potency [1] > 92 µM | Potency [2] > 92 µM | Potency [3] > 92 µM | Potency [4] > 92 µM | Potency [5] > 92 µM | Potency [6] > 92 µM | outcome [7] | Potency [9]

Cc1cccc(C(=O)O)c1
inactive: Potency [1] > 92 µM | Potency [2] > 92 µM | Potency [3] > 92 µM | Potency [4] > 92 µM | Potency [5] > 92 µM | Potency [6] > 92 µM | outcome [7] | Potency [9] | Potency [8]

C=CC(=O)NC(C)C
inactive: Potency [1] > 92 µM | Potency [2] > 92 µM | Potency [3] > 92 µM | Potency [4] > 92 µM | Potency [5] > 92 µM | Potency [6] > 92 µM | outcome [7] | Potency [9] | Potency [8]

Clc1cc(Cl)cc(Cl)c1
inactive: Potency [1] > 92 µM | Potency [2] > 92 µM | Potency [3] > 92 µM | Potency [4] > 92 µM | Potency [5] > 92 µM | outcome [7] | activity change, negative = cytotoxicity [10] 4.86% | Potency [9] | Potency [8]

c1ccc2c(c1)ccc1ncccc12
inactive: Potency [1] > 92 µM | Potency [2] > 92 µM | Potency [3] > 92 µM | Potency [4] > 92 µM | Potency [5] > 92 µM | Potency [6] > 92 µM | outcome [7] | Potency [8]

COC(=O)CCC(=O)OC
inactive: Potency [1] > 92 µM | Potency [2] > 92 µM | Potency [3] > 92 µM | Potency [4] > 92 µM | Potency [5] > 92 µM | Potency [6] > 92 µM | outcome [7] | Potency [8]

COc1cccc(N)c1
inactive: Potency [1] > 92 µM | Potency [2] > 92 µM | Potency [3] > 92 µM | Potency [4] > 92 µM | Potency [5] > 92 µM | Potency [6] > 92 µM | outcome [7] | Potency [9] | Potency [8]

CC(=O)Nc1ccc(N)cc1
inactive: Potency [1] > 92 µM | Potency [2] > 92 µM | Potency [3] > 92 µM | Potency [4] > 92 µM | Potency [5] > 92 µM | Potency [6] > 92 µM | outcome [7] | Potency [9]

C/C=C1\CC2C=CC1C2 (centres undefined)
inactive: Potency [1] > 92 µM | Potency [2] > 92 µM | Potency [3] > 92 µM | Potency [4] > 92 µM | Potency [5] > 92 µM | outcome [7] | activity change, negative = cytotoxicity [10] 4.82% | Potency [9] | Potency [8]

c1ccc2n[nH]nc2c1
inactive: Potency [1] > 92 µM | Potency [2] > 92 µM | Potency [3] > 92 µM | Potency [4] > 92 µM | Potency [5] > 92 µM | Potency [6] > 92 µM | outcome [7] | Potency [9] | Potency [8]

Nc1cccc2c(=O)[nH][nH]c(=O)c12
inactive: Potency [1] > 92 µM | Potency [2] > 92 µM | Potency [3] > 92 µM | Potency [4] > 92 µM | Potency [5] > 92 µM | Potency [6] > 92 µM | outcome [7] | Potency [9] | Potency [8]

CC#N
inactive: Potency [1] > 92 µM | Potency [2] > 92 µM | Potency [3] > 92 µM | Potency [4] > 92 µM | Potency [5] > 92 µM | outcome [7] | activity change, negative = cytotoxicity [10] 0.749% | Potency [9] | Potency [8]

Cc1cccc(C)c1O
inactive: Potency [1] > 92 µM | Potency [2] > 92 µM | Potency [3] > 92 µM | Potency [4] > 92 µM | Potency [5] > 92 µM | outcome [7] | activity change, negative = cytotoxicity [10] -7.98% | Potency [9] | Potency [8]

CCCC=O
inactive: Potency [1] > 92 µM | Potency [2] > 92 µM | Potency [3] > 92 µM | Potency [4] > 92 µM | Potency [5] > 92 µM | Potency [6] > 92 µM | outcome [7] | Potency [9] | Potency [8]
